Measured values as given in PubChem BioAssay (Tox21).
Values without a mark were called inactive. Inconclusive results are not listed. A call without a number means that no potency is given here. Calls of active or inactive are those of the source. Unless noted, calls come from the whole dose curve; as a rule, active = well fitted curve in the direction sought with a large enough effect in the repeat runs; inconclusive = weak or mixed curves; inactive = no such curve, though single readings can be large; an effect the other way counts as inactive or inconclusive.

Assays:
[1] = qHTS assay to identify small molecule agonists of the estrogen receptor alpha (ER-alpha) signaling pathway in the presence of an antagonist - cell viability counter screen (AID 1259386);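 note: series mostly up to about 92 µM; cells exposed to compounds for 22 h at 37 °C before the viability read; nearly all actives have a fitted effect of over 30% in size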
Method in brief: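 ICI-182,780 at 10.0nM final accompanies the compound titration (15 concentrations, 22hr, 37C) on VM7Luc4E2 cells. The CellTiter-Fluor fluorescence readout runs in the same wells as the luciferase assay.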

[2] = molecular target: Progesterone receptor (Homo sapiens) (UniProt P06401); assay: qHTS assay to identify small molecule agonists of the progesterone receptor (PR) signaling pathway (AID 1346784; calls by dose curve; note: nearly all actives have a fitted effect of over 30% in size)
Method in brief: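 Fluorescence from LiveBLAzer B/G FRET substrate cleavage (2 hr, RT) reported PR activation in PR-UAS-bla HEK 293T cells treated 16 hr at 37C/5% CO2 with compounds; medium contained 2% charcoal-stripped FBS.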

[3] = molecular target: Progesterone receptor (Homo sapiens) (UniProt P06401); assay: qHTS assay to identify small molecule antagonists of the progesterone receptor (PR) signaling pathway (AID 1346795; active = well fitted inhibition curve with a large enough effect in the signal ratio in the repeat runs, not every such curve was filed as active; the % refers to the signal ratio)
Method in brief: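 Fluorescence intensity measured 2 hr after adding beta-lactamase FRET substrate to PR-UAS-bla HEK293T cells that had been co-treated 16 hr with compound and 1 nM R5020 (final concentration) in 2% charcoal-stripped FBS.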

[4] = qHTS assay to identify small molecule agonists of the progesterone receptor (PR) signaling pathway - cell viability counter screen (AID 1346799; calls by dose curve; note: nearly all actives have a fitted effect of over 45% in size)
Method in brief: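 In parallel with the beta-lactamase readout, cytotoxicity toward PR-UAS-bla HEK293T cells was measured by CellTiter-Glo luminescence following 16 hr compound incubation in 2% charcoal-stripped FBS medium.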

[5] = qHTS assay to identify small molecule antagonists of the TGF-beta/Smad signaling pathway - cell viability counter screen (AID 1346824); note: nearly all actives have a fitted effect of over 50% in size
Method in brief: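 SBE-bla HEK 293T cells were plated overnight at 37 C, then given compounds in DMSO plus TGF-beta1 (added as 0.25 ng/mL solution) for 5 hr. After the bla read, CellTiter-Glo was added to the same wells and luminescence read after 30 min at room temperature.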

[6] = qHTS assay to identify small molecule agonists of the TGF-beta/Smad signaling pathway - cell viability counter screen (AID 1346829); note: top concentration of the series differs between compounds; nearly all actives have a fitted effect of over 45% in size
Method in brief: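 After overnight seating at 37 C and 5% CO2, reporter cells got compounds for 5 hr and FRET substrate for 2 hr; cell viability then came from CellTiter-Glo luminescence.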

[7] = molecular target: Thyrotropin-releasing hormone receptor (Homo sapiens) (UniProt P34981); assay: qHTS assay to identify small molecule antagonists of the thyrotropin-releasing hormone receptor (TRHR) signaling pathway (AID 1346877; active = well fitted inhibition curve with a large enough effect in the repeat runs, not every such curve was filed as active; note: series mostly up to about 51 µM)
Method in brief: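 Screening used HEK293 cells engineered with TRHR, with a brief 5 min room-temperature compound exposure preceding addition of TRH to 1 nM. The read-out was kinetic calcium-dye fluorescence, concentration-response from 15 doses in triplicate.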

[8] = molecular target: Thyrotropin-releasing hormone receptor (Homo sapiens) (UniProt P34981); assay: qHTS assay to identify small molecule agonists of the thyrotropin-releasing hormone receptor (TRHR) signaling pathway (AID 1346891; calls by dose curve;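 note: HEK293 cells expressing TRHR with calcium dye readout; series mostly up to about 58 µM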)
Method in brief: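 Compounds were tested as agonists at 15 concentrations, in triplicate, on TRHR-Hek293 cells; calcium-sensitive dye fluorescence was recorded for 3 min following addition.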

[9] = Human pregnane X receptor (PXR) small molecule agonists, qHTS cell viability counter screen (AID 1346977); note: nearly all actives have a fitted effect of over 50% in size
Method in brief: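 Viability counter screen: CellTiter-Fluor signal in PXR-Luc HepG2 cells, 24hr compound exposure, 37C, 5% CO2.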

[10] = Caspase-3/7 induction in HepG2 cells by small molecules, qHTS assay (AID 1346978); note: nearly all actives have a fitted effect of over 15% in size
Method in brief: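 Wild-type HepG2 cells (2,000/well) were settled 5 h at 37 C, 5% CO2, then exposed to compounds in DMSO for 17 h. Caspase-3/7 activity was read by luminescence 30 min after adding Caspase-Glo 3/7 reagent at room temperature.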

[11] = Caspase-3/7 induction in CHO-K1 cells by small molecules, qHTS cell viability counter screen (AID 1346979); note: nearly all actives have a fitted effect of over 35% in size; note: potency is the fitted concentration of half-maximal effect
Method in brief: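 Viability readout by fluorescence (CellTiter-Fluor) on wild-type CHO-K1 cells exposed for 16hr at 37C and 5% CO2 to compounds delivered in DMSO; reagent incubated 1hr before reading.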

[12] = molecular target: Nuclear receptor subfamily 1 group I member 2 (Homo sapiens) (UniProt O75469); assay: Human pregnane X receptor (PXR) small molecule agonists, qHTS assay (AID 1346982); note: nearly all actives have a fitted effect of over 35% in size; note: potency is the fitted concentration of half-maximal effect
Method in brief: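 We seeded PXR-Luc HepG2 cells in assay medium containing 5% charcoal-stripped FBS, added compounds 5 hr later, incubated 24 hr, and read luminescence with ONE-Glo reagent.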

[13] = qHTS assay to identify small molecule antagonists of the progesterone receptor (PR) signaling pathway - cell viability counter screen (AID 1346798); note: series mostly up to about 92 µM; nearly all actives have a fitted effect of over 50% in size
Method in brief: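 CellTiter-Glo luminescence; PR-UAS-bla HEK293T, 3,000 cells/well; compound + R5020, 16 hr, 37C/5% CO2; 30 min RT before read.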

[14] = qHTS assay to identify small molecule agonists of the TGF-beta/Smad signaling pathway (AID 1346859; active = well fitted activation curve with a large enough effect in the signal ratio in the repeat runs, not every such curve was filed as active; the % refers to the signal ratio; note: series mostly up to about 77 µM)
Method in brief: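 After overnight seeding, SBE-bla HEK 293T cells are dosed with compounds in DMSO and kept 5 hr at 37 C, 5% CO2. LiveBLAzer-type FRET substrate is then applied for 2 hr at room temperature.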

[15] = Caspase-3/7 induction in CHO-K1 cells by small molecules, qHTS assay (AID 1346980); note: nearly all actives have a fitted effect of over 15% in size
Method in brief: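 Wild-type cells were seeded at 1,500 per well and settled 5 hr at 37 C, 5% CO2, then exposed to DMSO-dissolved compounds for 17 hr. Caspase-Glo 3/7 reagent was added, and luminescence was read after 30min at room temperature.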

[16] = Caspase-3/7 induction in HepG2 cells by small molecules, qHTS cell viability counter screen (AID 1346981); note: nearly all actives have a fitted effect of over 30% in size; note: potency is the fitted concentration of half-maximal effect
Method in brief: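 Multiplexed with the caspase-3/7 assay: HepG2 cells, 16 hr compound treatment, CellTiter-Fluor viability detection by fluorescence.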

[17] = molecular target: Nuclear receptor subfamily 1 group I member 2 (Rattus norvegicus) (UniProt Q9R1A7); assay: Rat pregnane X receptor (rPXR) activation by small molecules, qHTS assay (AID 1346983); conditions: rPXR luciferase reporter cells, One-Glo luminescence, 24 h; hits give high values; note: nearly all actives have a fitted effect of over 20% in size
Method in brief: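 Cell-based rPXR luciferase reporter assay, 2,000 cells per well, rested 5hr at 37 C before compound addition in DMSO, then 24 hr at 37 C. One-Glo reagent was added and luminescence read after 30 min at room temperature.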

[18] = molecular target: Nuclear receptor subfamily 1 group I member 2 (Homo sapiens) (UniProt O75469); assay: CYP3A4 induction through human pregnane X receptor (PXR) by small molecules, qHTS assay (AID 1346984); note: nearly all actives have a fitted effect of over 40% in size
Method in brief: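 qHTS, concentration-response format: HepG2 DPX-2 line, PXR/CYP3A4-luc. Exposure 24 h, 37C. Substrate Luciferin-IPA 3uM final, 3 h. Detection One-Glo, 30 min RT.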

[19] = molecular target: Nuclear receptor subfamily 1 group I member 2 (Homo sapiens) (UniProt O75469); assay: Human pregnane X receptor (PXR) activation by small molecules, qHTS assay (AID 1346985); note: nearly all actives have a fitted effect of over 40% in size; note: potency is the fitted concentration of half-maximal effect
Method in brief: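 DPX-2 cells (HepG2 co-transfected with a PXR response element and a CYP3A4-promoter luciferase construct) were seeded at 2,000 per well, rested 5 hr at 37C, then exposed to DMSO-dissolved compounds for 24 hr. Activation was read as luciferase luminescence.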

Thyrotropin-releasing hormone receptor (Homo sapiens), sequence (P34981 whole entry, looked up): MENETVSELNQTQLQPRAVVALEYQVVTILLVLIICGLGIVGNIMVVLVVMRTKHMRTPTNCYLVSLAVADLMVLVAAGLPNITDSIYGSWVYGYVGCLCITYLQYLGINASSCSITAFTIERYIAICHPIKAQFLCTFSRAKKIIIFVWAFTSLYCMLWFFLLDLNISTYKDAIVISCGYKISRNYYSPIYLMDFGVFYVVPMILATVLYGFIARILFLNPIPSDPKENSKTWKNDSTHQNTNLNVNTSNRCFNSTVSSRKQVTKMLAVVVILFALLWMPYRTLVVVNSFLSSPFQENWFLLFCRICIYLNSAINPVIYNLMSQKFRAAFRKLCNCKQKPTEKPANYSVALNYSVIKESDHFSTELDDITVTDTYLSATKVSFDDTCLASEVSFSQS
Nuclear receptor subfamily 1 group I member 2 (Homo sapiens), sequence (O75469 whole entry, looked up): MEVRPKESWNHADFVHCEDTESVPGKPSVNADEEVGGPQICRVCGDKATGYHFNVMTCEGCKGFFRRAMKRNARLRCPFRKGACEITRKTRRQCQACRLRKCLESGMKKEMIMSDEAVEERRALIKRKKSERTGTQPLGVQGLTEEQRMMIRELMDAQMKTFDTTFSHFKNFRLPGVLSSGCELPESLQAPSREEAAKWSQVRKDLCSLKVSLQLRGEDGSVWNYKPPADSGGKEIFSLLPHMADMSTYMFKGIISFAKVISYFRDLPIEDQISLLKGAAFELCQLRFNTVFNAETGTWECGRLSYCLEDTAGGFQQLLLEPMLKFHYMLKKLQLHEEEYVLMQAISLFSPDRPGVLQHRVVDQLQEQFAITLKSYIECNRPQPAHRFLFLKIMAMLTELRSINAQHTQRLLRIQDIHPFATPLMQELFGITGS
Nuclear receptor subfamily 1 group I member 2 (Rattus norvegicus), sequence (Q9R1A7 whole entry, looked up): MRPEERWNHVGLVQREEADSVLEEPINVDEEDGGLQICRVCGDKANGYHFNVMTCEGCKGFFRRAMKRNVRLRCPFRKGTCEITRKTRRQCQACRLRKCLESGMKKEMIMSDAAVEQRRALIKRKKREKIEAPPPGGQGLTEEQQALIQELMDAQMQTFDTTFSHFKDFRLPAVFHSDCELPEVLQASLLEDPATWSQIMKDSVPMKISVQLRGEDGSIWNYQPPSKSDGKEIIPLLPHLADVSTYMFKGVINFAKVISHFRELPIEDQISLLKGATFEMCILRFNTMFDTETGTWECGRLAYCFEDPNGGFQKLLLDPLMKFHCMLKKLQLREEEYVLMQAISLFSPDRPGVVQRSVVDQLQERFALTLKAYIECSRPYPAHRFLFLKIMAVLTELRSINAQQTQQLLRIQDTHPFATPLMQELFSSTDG
Progesterone receptor (Homo sapiens), sequence (P06401 whole entry, looked up): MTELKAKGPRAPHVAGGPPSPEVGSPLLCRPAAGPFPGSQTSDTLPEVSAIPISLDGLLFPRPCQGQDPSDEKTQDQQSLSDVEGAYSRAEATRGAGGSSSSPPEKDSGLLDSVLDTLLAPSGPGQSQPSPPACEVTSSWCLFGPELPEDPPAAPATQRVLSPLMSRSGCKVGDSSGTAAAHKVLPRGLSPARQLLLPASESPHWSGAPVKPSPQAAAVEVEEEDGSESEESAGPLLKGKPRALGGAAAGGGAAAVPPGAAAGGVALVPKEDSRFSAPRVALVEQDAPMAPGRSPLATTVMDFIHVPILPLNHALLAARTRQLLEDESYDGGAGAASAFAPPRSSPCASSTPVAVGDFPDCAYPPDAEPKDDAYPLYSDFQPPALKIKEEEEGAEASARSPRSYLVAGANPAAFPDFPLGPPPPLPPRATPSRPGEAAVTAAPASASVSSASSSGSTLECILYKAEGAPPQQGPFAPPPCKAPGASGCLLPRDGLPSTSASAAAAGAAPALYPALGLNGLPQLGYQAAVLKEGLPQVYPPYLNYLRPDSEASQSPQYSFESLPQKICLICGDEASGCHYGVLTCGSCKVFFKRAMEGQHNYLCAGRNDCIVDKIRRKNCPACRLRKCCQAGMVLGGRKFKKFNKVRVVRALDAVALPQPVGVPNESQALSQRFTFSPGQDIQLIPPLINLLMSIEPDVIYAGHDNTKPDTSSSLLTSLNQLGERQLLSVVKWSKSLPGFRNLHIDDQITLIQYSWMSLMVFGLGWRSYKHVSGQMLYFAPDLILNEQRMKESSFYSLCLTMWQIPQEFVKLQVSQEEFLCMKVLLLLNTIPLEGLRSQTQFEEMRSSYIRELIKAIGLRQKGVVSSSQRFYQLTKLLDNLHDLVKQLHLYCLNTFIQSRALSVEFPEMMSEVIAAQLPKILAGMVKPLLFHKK

Row | SMILES | Potency [1] | Potency [2] | Potency [3] | Potency [4] | outcome [5] | outcome [6] | outcome [7] | outcome [8] | Potency [9] | Potency [10] | Potency [11] | Potency [12] | Potency [13] | outcome [14] | outcome [15] | Potency [16] | max activation [17] | Potency [18] | Potency [19]
1 | FC(F)(F)c1ccccc1-n1ccnc1 | inactive | inactive | inactive | inactive | inactive | inactive | inactive | inactive | inactive | inactive | inactive | inactive | – | – | – | – | – | – | –
2 | O=C(c1ccc(O)cc1)c1ccc(O)c(O)c1O | – | inactive | – | inactive | inactive | inactive | inactive | inactive | – | inactive | 61.4 µM (active) | 13.7 µM (active) | inactive | inactive | inactive | 54.7 µM (active) | – | – | –
3 | C#CC(C)N(C)C(=O)Nc1ccc(Cl)cc1 (stereo not given) | inactive | inactive | – | inactive | inactive | – | inactive | inactive | inactive | inactive | inactive | 61.1 µM (active) | – | inactive | inactive | – | – | – | –
4 | COc1ccc(S(=O)(=O)N2c3ccc(Cl)cc3[C@@](O)(c3ccccc3Cl)[C@H]2C(=O)N2CCC[C@@H]2C(N)=O)cc1OC | inactive | inactive | inactive | inactive | inactive | inactive | inactive | inactive | inactive | inactive | inactive | – | – | inactive | – | inactive | 11.3% | inactive | 14.1 µM (active)
5 | CC(C(=O)O)c1ccc2c(c1)CC(=O)c1ccccc1S2 (stereo not given) | inactive | inactive | inactive | inactive | inactive | inactive | – | – | inactive | inactive | inactive | inactive | inactive | inactive | inactive | inactive | – | – | –
6 | CCCCCOC(=O)CCC | inactive | inactive | – | inactive | inactive | inactive | – | – | inactive | inactive | inactive | inactive | inactive | inactive | inactive | – | – | – | –
7 | O=S(=O)(O)c1cc(O)c2ccc(Nc3ccccc3)cc2c1 | – | inactive | inactive | inactive | inactive | inactive | inactive | inactive | inactive | inactive | – | inactive | – | – | inactive | – | – | – | –
8 | CCOCCOC(=O)/C=C/c1ccc(OC)cc1 | inactive | inactive | inactive | – | inactive | inactive | – | – | inactive | inactive | inactive | inactive | – | inactive | inactive | inactive | – | – | –
9 | C[C@@H](Oc1ccc(CNC(=O)c2cccnc2Oc2ccc3c(c2)OCO3)c(F)c1)C(=O)O | inactive | inactive | inactive | inactive | inactive | inactive | inactive | inactive | – | inactive | inactive | inactive | – | inactive | inactive | inactive | – | – | –
10 | COc1cc(NS(=O)(=O)c2ccc(N)cc2)nc(OC)n1 | inactive | inactive | inactive | – | inactive | inactive | inactive | inactive | inactive | inactive | inactive | inactive | – | inactive | inactive | inactive | -2.35% | inactive | inactive
11 | CCCCCCCCC(=O)Cl | inactive | inactive | inactive | inactive | inactive | – | inactive | inactive | inactive | inactive | inactive | inactive | inactive | inactive | inactive | – | – | – | –
12 | NC(CO)C(=O)NNCc1ccc(O)c(O)c1O (stereo not given) | – | – | inactive | inactive | inactive | inactive | – | – | inactive | inactive | inactive | – | – | inactive | inactive | inactive | -1.3% | – | inactive
13 | COC(=O)[C@@H]1[C@H]2C[C@H]3c4[nH]c5ccccc5c4CCN3C[C@@H]2CC[C@@H]1O | inactive | inactive | inactive | – | inactive | inactive | inactive | inactive | inactive | inactive | inactive | – | inactive | – | – | inactive | – | – | –
14 | O=P(O)(O)OP(=O)(O)O | inactive | inactive | inactive | inactive | inactive | inactive | inactive | inactive | – | inactive | inactive | – | – | – | inactive | inactive | 1.84% | – | –
15 | N#Cc1ccc(C(=O)O)cc1 | inactive | inactive | inactive | – | inactive | inactive | inactive | inactive | inactive | inactive | inactive | inactive | – | inactive | inactive | – | – | – | –
16 | CCCOC(OCCC)OCCC | inactive | inactive | inactive | inactive | inactive | inactive | – | – | inactive | inactive | inactive | inactive | – | inactive | inactive | inactive | – | – | –
